# A number with no mark means an inactive call.
# What was measured:
# Experiment in all cases: log2 ratio of Biotin-Ahx-Ub-VS probe labelling (fragment/DMSO); higher = less target engagement (more negative = stronger competition), active = hit call of the paper (q ≤ 0.05, log2 ratio ≤ -1)
# Conditions in all cases: compound concentration: 200 uM; treatment time: 3 h
# [1] = biological target: UniProt O00507
# In short: (§1)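 The table lists average log2 ratios of fragment over vehicle, from an unpaired t-test on global-median-normalised Spectronaut label-free quantities. Proteins with ≥2 unique peptides were used. Samples were HEK293T lysate (495 µg) treated in triplicate with fragment at 200 µM or vehicle for 3 h, then with Biotin-Ahx-Ub-VS (0.5 µM final) for 1 h, with labelled DUBs NeutrAvidin-enriched and run by diaPASEF LC-MS/MS.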
# [2] = biological target: UniProt P51784
# Sequence of UniProt P51784 (P51784 whole entry): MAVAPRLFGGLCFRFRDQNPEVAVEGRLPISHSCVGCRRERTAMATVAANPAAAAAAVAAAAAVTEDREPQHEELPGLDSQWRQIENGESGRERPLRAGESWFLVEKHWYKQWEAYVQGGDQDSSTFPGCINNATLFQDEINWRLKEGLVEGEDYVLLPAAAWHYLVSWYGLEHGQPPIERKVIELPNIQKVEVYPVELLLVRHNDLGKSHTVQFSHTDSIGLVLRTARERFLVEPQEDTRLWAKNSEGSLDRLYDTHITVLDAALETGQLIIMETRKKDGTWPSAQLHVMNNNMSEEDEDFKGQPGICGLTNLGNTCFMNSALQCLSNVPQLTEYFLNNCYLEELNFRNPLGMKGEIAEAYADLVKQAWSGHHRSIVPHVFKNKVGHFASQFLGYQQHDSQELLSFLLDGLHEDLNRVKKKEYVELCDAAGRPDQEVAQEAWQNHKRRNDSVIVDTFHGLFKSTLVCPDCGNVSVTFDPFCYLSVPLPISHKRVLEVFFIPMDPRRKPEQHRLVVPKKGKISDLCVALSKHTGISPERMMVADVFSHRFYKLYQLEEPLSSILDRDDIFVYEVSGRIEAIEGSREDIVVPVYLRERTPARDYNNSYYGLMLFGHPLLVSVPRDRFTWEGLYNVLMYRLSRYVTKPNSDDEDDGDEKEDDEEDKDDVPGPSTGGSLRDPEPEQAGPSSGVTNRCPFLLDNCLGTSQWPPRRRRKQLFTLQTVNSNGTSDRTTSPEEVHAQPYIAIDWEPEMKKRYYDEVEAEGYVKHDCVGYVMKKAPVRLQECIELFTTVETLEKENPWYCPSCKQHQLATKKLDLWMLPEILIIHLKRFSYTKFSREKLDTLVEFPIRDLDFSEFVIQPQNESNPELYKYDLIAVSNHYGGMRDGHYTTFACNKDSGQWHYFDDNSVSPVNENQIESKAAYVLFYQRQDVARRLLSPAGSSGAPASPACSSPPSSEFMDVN
# In short: as §1
# [3] = biological target: T1, UniProt Q5T2D3
# T1 sequence (whole entry): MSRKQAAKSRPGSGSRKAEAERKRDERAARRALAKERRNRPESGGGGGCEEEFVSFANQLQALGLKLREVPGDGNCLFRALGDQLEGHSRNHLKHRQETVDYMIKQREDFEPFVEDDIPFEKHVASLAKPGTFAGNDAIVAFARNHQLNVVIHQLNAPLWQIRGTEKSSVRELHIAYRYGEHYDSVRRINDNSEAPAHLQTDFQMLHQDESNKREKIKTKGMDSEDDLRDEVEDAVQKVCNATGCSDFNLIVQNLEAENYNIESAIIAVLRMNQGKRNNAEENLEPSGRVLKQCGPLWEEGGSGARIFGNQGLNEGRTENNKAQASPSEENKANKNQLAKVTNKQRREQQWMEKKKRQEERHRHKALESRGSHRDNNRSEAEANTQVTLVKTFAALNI
# In short: as §1
# [4] = biological target: T2, UniProt Q8TE49
# T2 sequence (whole entry): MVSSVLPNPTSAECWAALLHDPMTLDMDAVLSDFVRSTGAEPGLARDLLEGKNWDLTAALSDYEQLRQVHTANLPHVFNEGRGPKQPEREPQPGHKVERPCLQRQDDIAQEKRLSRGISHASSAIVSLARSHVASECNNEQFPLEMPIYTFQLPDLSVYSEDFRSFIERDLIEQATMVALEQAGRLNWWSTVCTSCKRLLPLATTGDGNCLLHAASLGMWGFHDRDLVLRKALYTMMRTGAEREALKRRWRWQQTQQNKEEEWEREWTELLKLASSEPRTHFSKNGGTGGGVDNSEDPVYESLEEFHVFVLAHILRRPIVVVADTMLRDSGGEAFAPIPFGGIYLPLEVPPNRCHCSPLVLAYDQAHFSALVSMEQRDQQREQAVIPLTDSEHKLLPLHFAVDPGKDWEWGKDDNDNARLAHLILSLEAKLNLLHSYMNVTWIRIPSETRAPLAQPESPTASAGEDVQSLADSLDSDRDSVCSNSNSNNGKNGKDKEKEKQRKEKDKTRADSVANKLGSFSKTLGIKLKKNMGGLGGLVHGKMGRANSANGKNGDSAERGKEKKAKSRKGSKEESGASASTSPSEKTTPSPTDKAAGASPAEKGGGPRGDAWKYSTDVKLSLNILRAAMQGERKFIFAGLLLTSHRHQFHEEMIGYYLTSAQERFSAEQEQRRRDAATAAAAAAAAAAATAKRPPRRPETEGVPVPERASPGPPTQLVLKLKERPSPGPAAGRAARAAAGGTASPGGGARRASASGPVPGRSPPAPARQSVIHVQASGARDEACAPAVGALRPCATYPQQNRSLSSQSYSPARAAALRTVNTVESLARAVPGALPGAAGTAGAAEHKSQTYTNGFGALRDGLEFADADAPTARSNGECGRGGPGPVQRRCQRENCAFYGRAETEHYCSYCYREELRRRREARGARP
# In short: as §1
# [5] = biological target: T3, UniProt Q9P2H5
# T3 sequence (whole entry): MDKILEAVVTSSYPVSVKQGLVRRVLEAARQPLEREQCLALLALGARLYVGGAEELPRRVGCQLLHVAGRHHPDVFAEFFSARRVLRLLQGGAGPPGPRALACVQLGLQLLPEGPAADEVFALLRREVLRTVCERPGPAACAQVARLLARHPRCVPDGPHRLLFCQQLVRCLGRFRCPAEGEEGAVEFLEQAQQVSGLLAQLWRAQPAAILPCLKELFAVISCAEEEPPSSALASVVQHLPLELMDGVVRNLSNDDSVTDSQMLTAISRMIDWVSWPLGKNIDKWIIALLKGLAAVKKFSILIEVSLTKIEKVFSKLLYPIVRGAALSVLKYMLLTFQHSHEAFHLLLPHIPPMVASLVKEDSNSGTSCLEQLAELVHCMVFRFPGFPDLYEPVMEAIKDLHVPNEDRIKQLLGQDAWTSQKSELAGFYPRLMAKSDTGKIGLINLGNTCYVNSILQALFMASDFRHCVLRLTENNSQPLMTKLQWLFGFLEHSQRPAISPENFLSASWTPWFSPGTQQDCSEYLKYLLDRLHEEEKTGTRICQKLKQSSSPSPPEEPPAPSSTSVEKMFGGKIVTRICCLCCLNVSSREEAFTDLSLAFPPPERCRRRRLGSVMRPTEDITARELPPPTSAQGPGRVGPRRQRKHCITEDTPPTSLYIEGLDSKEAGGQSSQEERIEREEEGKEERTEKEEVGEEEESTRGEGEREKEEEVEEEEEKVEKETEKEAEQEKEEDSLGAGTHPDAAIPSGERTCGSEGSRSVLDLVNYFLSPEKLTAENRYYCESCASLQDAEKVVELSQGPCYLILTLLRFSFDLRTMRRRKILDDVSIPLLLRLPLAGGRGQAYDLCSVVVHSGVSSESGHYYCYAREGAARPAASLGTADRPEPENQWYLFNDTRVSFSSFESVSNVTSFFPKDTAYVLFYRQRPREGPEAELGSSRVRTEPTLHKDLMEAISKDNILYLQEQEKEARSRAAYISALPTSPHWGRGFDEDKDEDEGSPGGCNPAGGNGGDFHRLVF
# In short: as §1
# [6] = biological target: T4, UniProt Q9UGI0
# T4 sequence (whole entry): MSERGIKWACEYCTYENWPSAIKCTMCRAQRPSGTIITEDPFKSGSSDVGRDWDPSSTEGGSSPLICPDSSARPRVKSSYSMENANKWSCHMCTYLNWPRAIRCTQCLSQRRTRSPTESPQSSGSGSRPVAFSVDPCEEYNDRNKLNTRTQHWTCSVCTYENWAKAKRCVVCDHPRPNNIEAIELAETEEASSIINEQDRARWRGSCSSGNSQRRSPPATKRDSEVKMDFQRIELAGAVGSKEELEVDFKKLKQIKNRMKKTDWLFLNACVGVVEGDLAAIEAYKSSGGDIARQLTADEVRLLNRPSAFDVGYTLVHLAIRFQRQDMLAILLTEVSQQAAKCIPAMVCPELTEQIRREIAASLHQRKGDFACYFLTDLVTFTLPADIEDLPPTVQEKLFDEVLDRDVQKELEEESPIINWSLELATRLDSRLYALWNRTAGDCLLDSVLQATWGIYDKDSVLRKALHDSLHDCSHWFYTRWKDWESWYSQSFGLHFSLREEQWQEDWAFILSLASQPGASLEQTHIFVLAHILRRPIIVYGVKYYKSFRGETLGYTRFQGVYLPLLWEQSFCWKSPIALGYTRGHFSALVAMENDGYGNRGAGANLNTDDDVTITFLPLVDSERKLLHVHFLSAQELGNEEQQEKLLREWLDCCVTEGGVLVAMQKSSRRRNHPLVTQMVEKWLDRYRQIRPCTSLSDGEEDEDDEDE
# In short: as §1
# [7] = biological target: T5, YOD1 (UniProt Q5VVQ6)
# T5 sequence (whole entry): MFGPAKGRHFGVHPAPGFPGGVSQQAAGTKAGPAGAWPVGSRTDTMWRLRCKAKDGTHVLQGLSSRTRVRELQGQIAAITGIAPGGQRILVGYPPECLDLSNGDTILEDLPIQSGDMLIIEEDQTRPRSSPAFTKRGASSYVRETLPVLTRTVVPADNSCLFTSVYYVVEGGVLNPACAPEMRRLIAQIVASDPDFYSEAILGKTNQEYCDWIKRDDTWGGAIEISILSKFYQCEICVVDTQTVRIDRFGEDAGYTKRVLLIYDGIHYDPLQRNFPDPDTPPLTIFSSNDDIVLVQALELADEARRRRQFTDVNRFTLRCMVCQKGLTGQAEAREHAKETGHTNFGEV
# In short: as §1
# Sequence of UniProt O00507 (O00507 whole entry, the tested form may be a part): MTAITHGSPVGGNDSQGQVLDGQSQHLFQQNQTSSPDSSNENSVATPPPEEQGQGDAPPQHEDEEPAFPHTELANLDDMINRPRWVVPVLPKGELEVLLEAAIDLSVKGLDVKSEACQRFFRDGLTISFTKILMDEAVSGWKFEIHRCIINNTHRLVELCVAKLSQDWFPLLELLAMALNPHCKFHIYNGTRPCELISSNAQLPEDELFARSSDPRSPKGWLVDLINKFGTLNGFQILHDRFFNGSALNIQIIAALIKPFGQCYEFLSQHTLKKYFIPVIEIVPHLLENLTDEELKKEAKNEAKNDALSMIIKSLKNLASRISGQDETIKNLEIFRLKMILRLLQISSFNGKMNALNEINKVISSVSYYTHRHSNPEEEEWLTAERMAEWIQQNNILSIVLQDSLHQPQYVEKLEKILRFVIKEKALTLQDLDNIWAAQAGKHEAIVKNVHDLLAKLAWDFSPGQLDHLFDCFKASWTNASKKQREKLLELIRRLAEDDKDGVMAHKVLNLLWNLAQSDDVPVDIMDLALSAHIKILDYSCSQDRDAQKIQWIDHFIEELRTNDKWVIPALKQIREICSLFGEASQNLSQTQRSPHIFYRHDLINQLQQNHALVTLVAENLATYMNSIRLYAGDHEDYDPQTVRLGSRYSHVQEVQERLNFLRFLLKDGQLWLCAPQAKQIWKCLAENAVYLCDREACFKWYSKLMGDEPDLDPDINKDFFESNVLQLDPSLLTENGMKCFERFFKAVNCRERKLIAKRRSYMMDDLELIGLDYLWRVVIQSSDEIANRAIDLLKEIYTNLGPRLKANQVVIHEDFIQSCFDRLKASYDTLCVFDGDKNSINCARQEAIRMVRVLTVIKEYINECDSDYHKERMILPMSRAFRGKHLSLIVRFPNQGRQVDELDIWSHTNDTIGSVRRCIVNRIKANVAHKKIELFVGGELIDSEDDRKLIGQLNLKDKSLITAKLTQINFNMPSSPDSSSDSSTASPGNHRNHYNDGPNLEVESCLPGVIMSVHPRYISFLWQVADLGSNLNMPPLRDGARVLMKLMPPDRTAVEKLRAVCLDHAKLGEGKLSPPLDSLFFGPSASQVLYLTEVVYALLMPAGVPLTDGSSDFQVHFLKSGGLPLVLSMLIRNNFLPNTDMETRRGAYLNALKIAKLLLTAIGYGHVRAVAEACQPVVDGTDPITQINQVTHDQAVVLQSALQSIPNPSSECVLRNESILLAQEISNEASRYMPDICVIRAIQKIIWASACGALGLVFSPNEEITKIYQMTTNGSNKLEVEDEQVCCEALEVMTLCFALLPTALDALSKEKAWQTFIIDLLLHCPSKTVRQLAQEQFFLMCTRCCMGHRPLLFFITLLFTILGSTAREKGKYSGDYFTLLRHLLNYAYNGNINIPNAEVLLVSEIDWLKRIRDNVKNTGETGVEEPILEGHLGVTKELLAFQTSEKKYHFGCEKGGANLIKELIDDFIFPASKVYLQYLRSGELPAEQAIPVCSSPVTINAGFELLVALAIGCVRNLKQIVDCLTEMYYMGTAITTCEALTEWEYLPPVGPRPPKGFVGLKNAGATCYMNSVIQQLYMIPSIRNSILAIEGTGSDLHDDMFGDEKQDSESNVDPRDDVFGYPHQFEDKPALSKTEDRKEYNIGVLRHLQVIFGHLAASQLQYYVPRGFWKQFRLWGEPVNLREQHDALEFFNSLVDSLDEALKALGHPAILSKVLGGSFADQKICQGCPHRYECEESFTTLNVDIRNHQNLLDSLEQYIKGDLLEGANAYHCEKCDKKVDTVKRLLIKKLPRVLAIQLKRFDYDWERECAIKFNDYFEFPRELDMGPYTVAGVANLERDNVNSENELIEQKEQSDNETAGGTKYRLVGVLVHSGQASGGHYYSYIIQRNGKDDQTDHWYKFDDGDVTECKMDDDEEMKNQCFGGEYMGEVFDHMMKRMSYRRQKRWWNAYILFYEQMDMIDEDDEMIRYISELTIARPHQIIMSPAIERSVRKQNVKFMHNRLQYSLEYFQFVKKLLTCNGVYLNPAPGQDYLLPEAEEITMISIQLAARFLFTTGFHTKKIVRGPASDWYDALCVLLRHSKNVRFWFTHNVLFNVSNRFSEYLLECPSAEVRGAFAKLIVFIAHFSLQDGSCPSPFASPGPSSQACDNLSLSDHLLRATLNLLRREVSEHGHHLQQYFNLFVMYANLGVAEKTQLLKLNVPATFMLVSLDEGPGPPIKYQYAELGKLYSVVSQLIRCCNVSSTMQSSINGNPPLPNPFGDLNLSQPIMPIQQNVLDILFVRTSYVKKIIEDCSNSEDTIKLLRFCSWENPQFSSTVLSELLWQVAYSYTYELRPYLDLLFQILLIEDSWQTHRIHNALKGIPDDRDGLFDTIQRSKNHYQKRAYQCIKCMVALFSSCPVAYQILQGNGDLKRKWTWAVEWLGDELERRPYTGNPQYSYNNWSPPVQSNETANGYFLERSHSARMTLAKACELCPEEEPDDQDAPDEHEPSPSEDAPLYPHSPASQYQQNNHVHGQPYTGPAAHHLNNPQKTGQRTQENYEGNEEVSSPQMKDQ
SMILES,log2 ratio of Biotin-Ahx-Ub-VS probe labelling [1],log2 ratio of Biotin-Ahx-Ub-VS probe labelling [2],log2 ratio of Biotin-Ahx-Ub-VS probe labelling [3],log2 ratio of Biotin-Ahx-Ub-VS probe labelling [4],log2 ratio of Biotin-Ahx-Ub-VS probe labelling [5],log2 ratio of Biotin-Ahx-Ub-VS probe labelling [6],log2 ratio of Biotin-Ahx-Ub-VS probe labelling [7]
Cl.O=C(CCl)N1CCn2cncc2C1,-0.138,-0.251,-0.246,-0.433,-0.128,-0.182,-0.133
NS(=O)(=O)c1ccc(Cl)c(NC(=O)CCl)c1,-0.168,0.0886,-0.424,-1.53 (active),-0.0565,-0.791,-0.361
Cc1c(NC(=O)CCl)c(=O)n(-c2ccccc2)n1C,0.221,-0.106,-0.105,-0.377,-0.286,0.0727,-0.128
CC(NC(=O)CCl)c1noc(Cc2ccccc2)n1 (centres undefined),-0.447,-0.0798,-0.347,-0.443,-0.534,-0.904,-0.247
O=C(CCl)N1CCOC(c2cccc(F)c2)C1 (centres undefined),0.244,-0.328,-0.182,-1.26 (active),-0.416,-1.44 (active),-0.0782
C#Cc1cccc(NC(=O)CCl)c1,0.0122,-0.102,-0.121,-0.872,-0.252,-1.01 (active),0.0347
COc1ccc(CN(C)C(=O)CCl)cc1,-0.339,0.00264,-0.273,-0.895,0.0343,-0.846,-0.295
CC(NC(=O)CCl)c1csc(-c2ccccc2)n1.Cl (centres undefined),-0.472,-0.138,-0.671,-1.08 (active),-0.482,-0.494,-0.459
O=C(CCl)NC1CCOc2ccccc21 (centres undefined),-0.574,-0.702,-0.795,-1.79 (active),-0.687,-0.865,-0.774
O=C(CCl)NCc1ccc(N2CCOCC2)nc1,-0.134,-0.0382,-0.374,-0.316,-0.162,-0.475,-0.207
NC(=O)C1CCCCN1C(=O)CCl (centres undefined),0.156,-0.0148,-0.206,-1.95 (active),-0.204,-0.866,0.154
Cc1ccc(CC(CO)CNC(=O)CCl)cc1 (centres undefined),-0.3,-0.172,-0.293,-0.933,-0.149,-0.929,-0.164
O=C(CCl)N1CCOCCC1c1ccccc1 (centres undefined),-0.114,0.0584,-0.173,-0.54,-0.305,-0.25,0.199
CN(C)C(=O)c1ccc(CNC(=O)CCl)cc1,0.565,0.0173,-0.167,-0.516,-0.0353,-0.474,0.0763
O=C(CCl)N1CCC(=C(F)CO)C1,0.605,0.155,0.0125,-0.47,-0.115,-0.16,0.406
CN(CCC(O)c1ccc(Br)cc1)C(=O)CCl (centres undefined),-0.198,-0.124,-0.111,-1.29 (active),-0.328,-0.555,0.00847
O=C(CCl)N[C@H]1CCS(=O)(=O)c2ccccc21,-0.141,-0.134,-0.0599,-0.609,-0.0511,-0.158,0.0852
COc1ccc(C2CCCN2C(=O)CCl)c(OC)c1 (centres undefined),0.129,-0.237,-0.139,-0.514,-0.249,-0.113,-0.0199
Cc1ccc(N(CCC#N)C(=O)CCl)cc1C,-0.369,-0.0613,-0.0739,-2.2 (active),-0.14,-1.49 (active),0.0402
O=C(CCl)Nc1ccc2c(c1)OC(F)(F)O2,-0.0305,0.0816,-0.375,-0.815,-0.115,-0.637,-0.0381
CC(c1ccccc1)N(C)C(=O)CCl (centres undefined),-0.143,-0.169,-0.0617,-0.555,-0.0284,-0.295,0.101
O=C(CCl)NCc1cccc(F)c1,0.176,-0.104,-0.0819,-0.349,0.0328,-0.684,-0.0324

# Reference: the supplement of paper PMC11732987, “Enantioselective OTUD7B fragment discovery through chemoproteomics screening and high-throughput optimisation” (Communications Chemistry, 2025)
